What was measured:
Test in all cases: DAPPL (digital affinity profiling via proximity ligation, sequencing); 10 mM Tris-HCl pH 7.5, 50 mM NaCl, 1 mM DTT, 4% glycerol, room temperature, 30 min; GST-TFs on glutathione beads, 16-mer random dsDNA library, 0.1% formaldehyde crosslink after washing; high values mean tight binding
[1] = target: T1, FEV (Homo sapiens, UniProt Q99581 1-238); details: protein: recombinant; tags: N-terminal GST; dsDNA, one strand shown
T1 sequence: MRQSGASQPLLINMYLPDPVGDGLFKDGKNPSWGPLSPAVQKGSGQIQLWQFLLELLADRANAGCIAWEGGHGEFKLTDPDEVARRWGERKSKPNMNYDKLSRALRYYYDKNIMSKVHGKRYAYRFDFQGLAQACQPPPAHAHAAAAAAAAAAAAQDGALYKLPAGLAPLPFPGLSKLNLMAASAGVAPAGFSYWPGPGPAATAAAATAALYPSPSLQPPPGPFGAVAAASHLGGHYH
Method in brief: (§1)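 Sequencing on an Illumina NextSeq500 followed washing, crosslinking with 0.1% formaldehyde, proximity ligation (BsaI/T4 ligase, 1 h, 37 °C) and PCR amplification of pools that had been incubated for 30 min at room temperature with 200 nmole of a random double-stranded 16-mer DNA library in Tris/NaCl/DTT/glycerol buffer. Each pool held DNA-barcoded human transcription factors, expressed in yeast as GST fusions and captured on glutathione beads, plus a tag-only sample. Binding signal is a hexamer's read frequency for a factor divided by its frequency in the tag-only sample.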

[2] = target: ETV5 (Homo sapiens, UniProt P41161 1-510); details: protein: recombinant; tags: N-terminal GST; dsDNA, one strand shown
Sequence of ETV5 (P41161 whole entry): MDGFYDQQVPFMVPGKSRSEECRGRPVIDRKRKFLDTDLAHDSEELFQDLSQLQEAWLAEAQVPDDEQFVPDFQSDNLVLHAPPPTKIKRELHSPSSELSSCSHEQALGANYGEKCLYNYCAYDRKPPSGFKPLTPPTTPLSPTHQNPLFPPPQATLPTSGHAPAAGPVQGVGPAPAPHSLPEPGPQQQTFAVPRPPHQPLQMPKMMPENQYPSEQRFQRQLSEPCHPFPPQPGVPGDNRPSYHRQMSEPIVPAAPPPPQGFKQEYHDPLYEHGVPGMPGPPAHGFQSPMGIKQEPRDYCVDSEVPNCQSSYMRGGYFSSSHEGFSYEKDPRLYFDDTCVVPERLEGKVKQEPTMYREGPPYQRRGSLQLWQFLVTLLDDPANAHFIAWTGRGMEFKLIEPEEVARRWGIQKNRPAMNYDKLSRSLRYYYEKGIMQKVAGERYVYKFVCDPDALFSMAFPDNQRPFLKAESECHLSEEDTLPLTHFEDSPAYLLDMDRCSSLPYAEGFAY
Method in brief: as §1

[3] = target: HSF1 (Homo sapiens, UniProt Q00613 1-529); details: protein: recombinant; tags: N-terminal GST; chain copies: 3; dsDNA, one strand shown
Sequence of HSF1 (Q00613 whole entry): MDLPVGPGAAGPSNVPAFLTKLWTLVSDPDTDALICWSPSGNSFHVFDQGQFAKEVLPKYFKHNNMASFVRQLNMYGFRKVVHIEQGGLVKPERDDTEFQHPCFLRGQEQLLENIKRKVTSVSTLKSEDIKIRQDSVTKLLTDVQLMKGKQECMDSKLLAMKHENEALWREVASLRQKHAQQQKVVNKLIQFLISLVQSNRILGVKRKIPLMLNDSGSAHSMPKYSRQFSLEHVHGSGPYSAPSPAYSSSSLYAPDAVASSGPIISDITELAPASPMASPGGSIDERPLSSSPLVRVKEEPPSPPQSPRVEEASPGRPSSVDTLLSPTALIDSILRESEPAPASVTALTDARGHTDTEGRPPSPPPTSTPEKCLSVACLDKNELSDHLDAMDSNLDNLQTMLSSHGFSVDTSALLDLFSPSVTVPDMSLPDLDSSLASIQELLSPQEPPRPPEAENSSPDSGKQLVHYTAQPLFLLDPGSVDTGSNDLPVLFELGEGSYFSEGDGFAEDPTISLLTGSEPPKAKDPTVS
Method in brief: as §1

[4] = target: T2, SPIC (Homo sapiens, UniProt Q8N5J4 1-248); details: protein: recombinant; tags: N-terminal GST; dsDNA, one strand shown
T2 sequence: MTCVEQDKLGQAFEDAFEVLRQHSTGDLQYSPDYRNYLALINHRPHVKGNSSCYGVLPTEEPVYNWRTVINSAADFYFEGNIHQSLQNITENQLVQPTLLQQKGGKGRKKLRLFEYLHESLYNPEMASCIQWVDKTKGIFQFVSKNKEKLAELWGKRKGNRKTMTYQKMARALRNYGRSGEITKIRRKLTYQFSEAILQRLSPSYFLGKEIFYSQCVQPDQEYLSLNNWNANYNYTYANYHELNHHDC
Method in brief: as §1

[5] = target: ELF4 (Homo sapiens, UniProt Q99607 1-663); details: protein: recombinant; tags: N-terminal GST; dsDNA, one strand shown
Sequence of ELF4 (Q99607 whole entry): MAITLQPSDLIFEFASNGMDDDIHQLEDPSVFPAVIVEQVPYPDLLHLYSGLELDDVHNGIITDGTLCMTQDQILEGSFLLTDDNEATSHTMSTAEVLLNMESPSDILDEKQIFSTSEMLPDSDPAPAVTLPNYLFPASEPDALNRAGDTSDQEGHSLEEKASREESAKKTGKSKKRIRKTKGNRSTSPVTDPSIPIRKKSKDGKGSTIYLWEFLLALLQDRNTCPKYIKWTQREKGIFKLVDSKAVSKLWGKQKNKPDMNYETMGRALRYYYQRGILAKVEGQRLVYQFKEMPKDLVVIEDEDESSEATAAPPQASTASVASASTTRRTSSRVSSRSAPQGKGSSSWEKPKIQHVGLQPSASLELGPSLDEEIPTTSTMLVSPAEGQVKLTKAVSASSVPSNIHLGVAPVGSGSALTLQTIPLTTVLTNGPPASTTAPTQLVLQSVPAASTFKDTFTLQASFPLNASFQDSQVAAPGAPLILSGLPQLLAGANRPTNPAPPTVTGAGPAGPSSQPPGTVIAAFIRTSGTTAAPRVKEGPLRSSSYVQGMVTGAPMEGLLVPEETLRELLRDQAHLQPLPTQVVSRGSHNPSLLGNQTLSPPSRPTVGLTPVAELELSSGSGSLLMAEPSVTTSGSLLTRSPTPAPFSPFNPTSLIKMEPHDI
Method in brief: as §1

[6] = target: T3, ELK4 (Homo sapiens, UniProt P28324-2 1-405); details: protein: recombinant; tags: N-terminal GST; dsDNA, one strand shown
T3 sequence: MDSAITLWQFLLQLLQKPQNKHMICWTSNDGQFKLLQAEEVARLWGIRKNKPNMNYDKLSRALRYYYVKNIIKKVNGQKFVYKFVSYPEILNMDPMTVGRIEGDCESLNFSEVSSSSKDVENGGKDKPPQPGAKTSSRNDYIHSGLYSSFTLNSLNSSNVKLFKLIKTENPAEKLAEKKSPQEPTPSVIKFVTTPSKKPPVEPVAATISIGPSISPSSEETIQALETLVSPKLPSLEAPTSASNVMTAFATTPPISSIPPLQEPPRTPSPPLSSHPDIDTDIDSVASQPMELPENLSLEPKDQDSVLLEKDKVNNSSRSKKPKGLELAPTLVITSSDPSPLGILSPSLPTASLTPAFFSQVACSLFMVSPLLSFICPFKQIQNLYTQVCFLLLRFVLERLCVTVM
Method in brief: as §1

[7] = target: T4, ETV2 (Homo sapiens, UniProt O00321 1-342); details: protein: recombinant; tags: N-terminal GST; dsDNA, one strand shown
T4 sequence: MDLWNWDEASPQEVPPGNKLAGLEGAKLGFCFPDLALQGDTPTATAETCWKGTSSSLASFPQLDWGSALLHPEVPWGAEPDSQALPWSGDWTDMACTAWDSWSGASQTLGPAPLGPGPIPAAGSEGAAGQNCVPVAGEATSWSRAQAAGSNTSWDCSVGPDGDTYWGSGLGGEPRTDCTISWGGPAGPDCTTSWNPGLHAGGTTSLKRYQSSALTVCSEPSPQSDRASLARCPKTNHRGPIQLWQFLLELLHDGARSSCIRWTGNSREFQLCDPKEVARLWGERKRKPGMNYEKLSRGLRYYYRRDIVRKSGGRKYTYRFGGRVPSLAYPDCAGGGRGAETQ
Method in brief: as §1

[8] = target: T5, ELF3 (Homo sapiens, UniProt P78545 1-371); details: protein: recombinant; tags: N-terminal GST; dsDNA, one strand shown
T5 sequence: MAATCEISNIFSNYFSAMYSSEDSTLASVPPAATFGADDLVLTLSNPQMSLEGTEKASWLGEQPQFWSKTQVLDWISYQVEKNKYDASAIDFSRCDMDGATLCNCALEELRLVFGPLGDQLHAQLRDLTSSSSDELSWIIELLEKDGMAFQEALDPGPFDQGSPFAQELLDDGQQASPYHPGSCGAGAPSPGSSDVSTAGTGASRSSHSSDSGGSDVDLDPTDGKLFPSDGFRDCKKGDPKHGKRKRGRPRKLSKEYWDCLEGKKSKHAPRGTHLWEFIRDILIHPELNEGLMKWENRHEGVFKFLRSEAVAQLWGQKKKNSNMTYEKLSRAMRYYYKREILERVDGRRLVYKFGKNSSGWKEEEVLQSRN
Method in brief: as §1

[9] = target: CRX (Homo sapiens, UniProt O43186 1-299); details: protein: recombinant; tags: N-terminal GST; dsDNA, one strand shown
Sequence of CRX (O43186 whole entry): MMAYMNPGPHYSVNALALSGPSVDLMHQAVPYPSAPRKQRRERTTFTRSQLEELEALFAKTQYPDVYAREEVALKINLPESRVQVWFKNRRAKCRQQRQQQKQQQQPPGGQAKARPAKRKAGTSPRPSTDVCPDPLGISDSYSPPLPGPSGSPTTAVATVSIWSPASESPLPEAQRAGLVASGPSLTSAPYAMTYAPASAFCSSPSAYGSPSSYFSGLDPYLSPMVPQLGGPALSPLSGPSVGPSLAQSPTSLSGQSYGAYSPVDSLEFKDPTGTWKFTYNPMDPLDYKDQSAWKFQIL
Method in brief: as §1

[10] = target: ETV1 (Homo sapiens, UniProt P50549 1-477); details: protein: recombinant; tags: N-terminal GST; dsDNA, one strand shown
Sequence of ETV1 (P50549 whole entry): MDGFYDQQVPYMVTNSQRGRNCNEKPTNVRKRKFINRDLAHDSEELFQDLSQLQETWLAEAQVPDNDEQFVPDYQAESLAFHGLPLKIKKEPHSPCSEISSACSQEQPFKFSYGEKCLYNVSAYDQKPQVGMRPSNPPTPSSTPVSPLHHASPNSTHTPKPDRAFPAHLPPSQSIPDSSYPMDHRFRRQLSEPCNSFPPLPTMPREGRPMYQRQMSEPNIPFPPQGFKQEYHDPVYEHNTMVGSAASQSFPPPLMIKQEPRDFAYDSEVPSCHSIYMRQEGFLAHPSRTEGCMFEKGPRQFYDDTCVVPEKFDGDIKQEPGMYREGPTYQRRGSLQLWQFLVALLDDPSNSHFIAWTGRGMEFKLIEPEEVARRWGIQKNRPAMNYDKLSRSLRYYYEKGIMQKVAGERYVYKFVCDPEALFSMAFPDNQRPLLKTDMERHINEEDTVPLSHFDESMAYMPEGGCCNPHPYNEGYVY
Method in brief: as §1

CATCTA
binding signal [1]: 1.14 fold enrichment (6-mer frequency, TF over GST control) | binding signal [2]: 1.15 fold enrichment (6-mer frequency, TF over GST control) | binding signal [3]: 1.47 fold enrichment (6-mer frequency, TF over GST control) | binding signal [4]: 1.34 fold enrichment (6-mer frequency, TF over GST control) | binding signal [5]: 1.17 fold enrichment (6-mer frequency, TF over GST control) | binding signal [6]: 1.33 fold enrichment (6-mer frequency, TF over GST control) | binding signal [7]: 1.1 fold enrichment (6-mer frequency, TF over GST control) | binding signal [8]: 1.33 fold enrichment (6-mer frequency, TF over GST control) | binding signal [9]: 1.29 fold enrichment (6-mer frequency, TF over GST control) | binding signal [10]: 1.16 fold enrichment (6-mer frequency, TF over GST control)

Source: PMC7862700, “An all-to-all approach to the identification of sequence-specific readers for epigenetic DNA modifications on cytosine”
